Laboratory results: PubChem BioAssay AID651597 (National Center for Advancing Translational Sciences (NCATS), 2012)
Out of some 1,100 compounds screened, about 390 (35%) were called active. Roughly 30% stayed inconclusive and do not appear here. Calls follow the shape of the dose curve; as a rule, active = well fitted inhibition curve with a large enough effect; inconclusive = small, poorly fitted or top-dose-only effect; inactive = flat fitted curve, though single readings scatter. Some of the results follow.

target: Luciferin 4-monooxygenase (Photinus pyralis) (UniProt P08659); test: qHTS of Nrf2 Activators: Hit Validation in Secondary FLuc Assay; details: firefly luciferase inhibition counter-screen, luminescence; series mostly up to 57.5 µM; activity, negative = inhibition: at the top concentration; also: nearly all actives have a fitted effect of over 65% in size
Method in brief: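 Purified firefly luciferase is tested for inhibition by compounds in the presence of its substrates, ATP and D-luciferin, each at Km. Inhibition marks likely false positives arising from reporter-enzyme stabilization.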
% is scaled to controls: 0 for no effect and ±100 for the full control effect; potency is read from the fitted curve at half-maximal effect.

Structure (SMILES) | Potency | activity, negative = inhibition
CCCn1c(-c2cccs2)nc2nc3ccccc3nc21 | 12 µM (active) | –
O=[N+]([O-])c1cc(Cl)cc(/C=N/Nc2nc3ccccc3s2)c1O | 13.5 µM (active) | –
Cc1[nH]c2ccccc2c1N=Nc1ccccc1F | 19 µM (active) | –
COC(=O)c1sccc1NC(=O)c1ccccc1 | – | -5% (inactive)
N#Cc1cccn1-c1nccc(-c2cccs2)n1 | 12 µM (active) | –
O=C1c2cccc3cccc(c23)C(=O)N1CCCN(C(=O)c1cccs1)c1cccc(F)c1 | – | 5.37% (inactive)
Clc1ccc(Br)cc1-c1nc(-c2ccncc2)no1 | 8.49 µM (active) | –
CCC/C(=N\NC(=O)c1ccco1)c1ccc(Cl)s1 | – | -0.842% (inactive)
Cc1cc(C)n2nc(-c3ccc(F)cc3)cc2n1 | 1.51 µM (active) | –
O=[N+]([O-])c1ccc(/C=[N+](\[O-])[C@@H]2CCCC[C@@H]2/[N+]([O-])=C/c2ccc([N+](=O)[O-])o2)o1 | – | -26% (inactive)
O=C(/C=C/c1ccco1)Nc1cccnc1Cl | 6.01 µM (active) | –
O=C(Nc1ccc(Br)c(C(F)(F)F)c1)c1ccccc1 | 9.53 µM (active) | –
O=C(Nc1ccc(F)cc1)c1sccc1SCc1cccc(C(F)(F)F)c1 | – | -4.78% (inactive)
O=C(COC(=O)/C=C/c1ccco1)Nc1ccc(F)cc1Cl | – | -5.05% (inactive)
O=[N+]([O-])c1cccc(-c2cnc3ccccc3n2)c1 | – | -28.7% (inactive)
O=C(CSc1nccc(-c2cccs2)n1)Nc1ccc(F)c(Cl)c1 | – | 0.686% (inactive)
O=c1cc(-c2cccc(Br)c2)oc2cccc(O)c12 | – | -4.58% (inactive)
O=C(Nc1nc2c(ccc3ccccc32)s1)c1ccco1 | 4.78 µM (active) | –
O=[N+]([O-])c1ccccc1C=CC=NN=Cc1ccccc1O | 0.953 µM (active) | –
CCN(CC)c1ccc2c(c1)oc(=O)c1c(Cl)cc(=O)oc12 | 6.01 µM (active) | –
CC1(C)C2C/C(=N\O)C(C)(/[N+]([O-])=C/c3cccc([N+](=O)[O-])c3)CC21 (stereo not drawn) | – | 2.48% (inactive)
Cc1cc(SCC(=O)N/N=C/c2ccco2)nc2ccccc12 | – | -26.3% (inactive)

Structure (SMILES) | Potency | activity, negative = inhibition
Clc1ccc2c(NCc3ccccn3)ncnc2c1 | – | -0.91% (inactive)
COCCn1c(=NC(=O)c2cc(Cl)sc2Cl)sc2cc(S(N)(=O)=O)ccc21 | 15.1 µM (active) | –
Cc1ccc(C)c(-c2nnc(NC(=O)c3ccc([N+](=O)[O-])o3)o2)c1 | – | -24.8% (inactive)
Cc1ccc(-n2nc3c([n+]2[O-])CCc2c-3no[n+]2[O-])cc1 | – | -5.82% (inactive)
CCC1C/C(=C/c2cccs2)C(=O)/C(=C/c2cccs2)C1 (stereo not drawn) | – | -23.6% (inactive)
CC(=O)c1cc2c(cc1NC(=O)CSc1nc3ccccc3o1)OCO2 | – | -5.24% (inactive)
Clc1ccc(C=Cc2ccccn2)c(Cl)c1 | 0.338 µM (active) | –
c1ccc(-c2cnc(-c3ccccc3)nn2)cc1 | 0.301 µM (active) | –
c1ccc2nc3c(ccc4ccccc43)cc2c1 | 1.35 µM (active) | –
CC1CN(C(=O)/C=C/c2ccc([N+](=O)[O-])s2)CC(C)O1 (stereo not drawn) | – | 4.93% (inactive)
N#Cc1c(-c2ccco2)cc(-c2ccccn2)nc1N | 12 µM (active) | –
CSc1nc(Oc2ccc3ccccc3c2)c2sccc2n1 | – | -2.81% (inactive)
O=c1oc(CCCO)cc2ccc(C#Cc3ccsc3)cc12 | 2.39 µM (active) | –
Cn1ccsc1=NC(=O)c1ccc([N+](=O)[O-])o1 | – | -21.8% (inactive)
CS(=O)(=O)Cc1nc2ccccc2oc1=O | – | 0.923% (inactive)
Cc1ccc(S(=O)(=O)c2nc(S(C)(=O)=O)sc2N2CCN(C)CC2)cc1 | – | -2.83% (inactive)
CS(=O)(=O)c1nc(S(=O)(=O)c2ccc(Cl)cc2)c(N2CCN(CCO)CC2)s1 | – | -0.882% (inactive)
O=C(c1ccco1)c1cn(CC(=O)N2CCCc3ccccc32)c2ccccc12 | – | -29.5% (inactive)
O=C(/C=C/c1ccco1)Nc1cccc2cccnc12 | 4.78 µM (active) | –
Cc1ccnc(SCC(=O)c2ccc(Br)cc2)c1C#N | 6.01 µM (active) | –
Cc1ccc(O)c(NC(=O)c2cccc(NC(=O)c3ccco3)c2)c1 | 12 µM (active) | –
Cc1ccc(S(=O)(=O)c2cc3ccccc3oc2=O)cc1 | – | -1.58% (inactive)

Structure (SMILES) | Potency | activity, negative = inhibition
O=c1c2ccccc2oc2ccc(-c3ccc4cc[nH]c4c3)cc12 | 0.135 µM (active) | –
CC(=O)COc1ccc2c(c1C)O/C(=C\c1ccco1)C2=O | 0.601 µM (active) | –
CCOc1ccc(Br)cc1-c1noc(-c2cccs2)n1 | – | -20.8% (inactive)
O=c1oc2ccccc2nc1/C=C(\O)c1ccc(Br)cc1 | 6.01 µM (active) | –
O=[N+]([O-])c1cccc(/C=C/c2ccccn2)c1 | 10.7 µM (active) | –
CCN=c1scc(C)n1/N=C/c1ccsc1 | 6.75 µM (active) | –
Oc1ccc(CNc2ccccc2O)cc1 | 12 µM (active) | –
O=C(CSc1nnc(-c2cccnc2)o1)c1cc2ccccc2oc1=O | – | -5.35% (inactive)
CC(=O)Oc1c(-c2ccco2)oc2ccccc2c1=O | – | -8.33% (inactive)
COc1ccc(N2CCCC2)c(NC(=O)c2ccc([N+](=O)[O-])o2)c1 | – | -4.51% (inactive)
O=C(/C=C/Nc1ccc(F)c(Cl)c1)c1ccco1 | 1.69 µM (active) | –
N/C(=N\OC(=O)/C=C/c1ccccc1)c1cccnc1 | 5.36 µM (active) | –
O=C(Nc1ccc(F)cc1)c1nsc(Cl)c1Cl | 1.69 µM (active) | –
O=C(Nc1nc2ccsc2c(=O)s1)c1ccco1 | 10.7 µM (active) | –
CC1CCN(CC2C(=O)O[C@@H]3C[C@@]4(C)CCC[C@H](C)C4=C[C@H]23)CC(C)(C)C1 (stereo partly drawn) | – | -1.7% (inactive)
Cc1ccc(O)c(NC(=O)c2cc([N+](=O)[O-])ccc2Cl)c1 | – | -21.1% (inactive)
Cc1cc(C)cc(NC(=O)Nc2cccs2)c1 | 2.39 µM (active) | –
Nc1c(C(=O)C2CC2)sc2nc(-c3cccs3)cc(C(F)(F)F)c12 | – | -23.9% (inactive)
CC1(C)C(=O)OC(/C=C/c2cccc([N+](=O)[O-])c2)C(C)(C)C1=O (stereo not drawn) | – | 1.52% (inactive)
COc1cccc(-c2nc3n(n2)CCc2ccccc2-3)c1 | 0.953 µM (active) | –
Nc1c(C(=O)c2ccc(Br)s2)oc2ccccc12 | 2.69 µM (active) | –
Oc1c(-c2cc(-c3ccco3)[nH]n2)ccc2ccccc12 | 0.953 µM (active) | –

Structure (SMILES) | Potency | activity, negative = inhibition
CNc1ccc(Br)cc(C(=O)/C=C/c2cccc(Cl)c2Cl)c1=O | 4.78 µM (active) | –
O/N=C/c1ccc2cccc(OCc3ccccc3)c2n1 | – | -3.72% (inactive)
Cc1cc(C)c2c(NC(=S)NC(=O)c3ccccc3)nn(C)c2n1 | – | 0.252% (inactive)
O=[N+]([O-])c1cccc(C=NN=Cc2ccccc2O)c1 | 0.601 µM (active) | –
O=C(/C=C/c1ccco1)Nc1ccc2nn(-c3ccccc3)nc2c1 | 9.53 µM (active) | –
N=c1oc2ccccc2cc1-c1nc(-c2ccccc2)cs1 | 2.69 µM (active) | –
COC(=O)c1sccc1NC(=O)c1c(C)noc1C | – | 3.32% (inactive)
COc1cc(OC)cc(-c2nc3ccccc3s2)c1 | 3.79 µM (active) | –
COc1cc(Cl)cc(/C=C/c2ccc3cccc(O)c3n2)c1OC | 9.53 µM (active) | –
Cc1ccc(-c2nc(NCc3ccco3)c3ccccc3n2)cc1 | 10.7 µM (active) | –
Cc1ccc(S(=O)(=O)C=CS(=O)(=O)c2ccc(C)cc2)cc1 | 0.379 µM (active) | –
Cc1cc(Cl)cc2sc(NC(=O)c3ccco3)nc12 | 1.69 µM (active) | –
Cc1ccc(Sc2cnn(-c3ccccc3)c(=O)c2Cl)cc1 | – | 0.573% (inactive)
CC(OC(=O)/C=C/c1ccc2ccccc2n1)C(=O)Nc1ccc(S(N)(=O)=O)cc1 (stereo not drawn) | – | -27.1% (inactive)
C=C(C)CNC(=S)N/N=C(\C)c1ccc(Cl)s1 | – | -4.5% (inactive)
O=C1N/C(=N\N=C\c2ccco2)SC1Cc1ccccc1[N+](=O)[O-] (stereo not drawn) | – | -29.9% (inactive)
O=C1N/C(=C\c2ccsc2)C(=O)N1Cc1ccc(F)cc1 | – | -2.1% (inactive)
Cc1ccc(S(=O)(=O)CCSC(=N)N)cc1 | – | 4.13% (inactive)
CCc1c(C)sc(NC(=O)c2ccco2)c1C#N | 12 µM (active) | –
COC(=O)[C@@]1(Sc2ccc(C)cc2)CC(=O)N(C(=O)/C=C/c2ccccc2)[C@@H]1c1ccccc1 | – | -4.35% (inactive)
COCCn1c(C(F)(F)F)ccc(NC(=O)c2ccccc2)c1=O | 4.78 µM (active) | –
CCc1ccc(/C=C/c2c([N+](=O)[O-])c(=O)n(C)c(=O)n2C)cc1 | – | -27.8% (inactive)

Structure (SMILES) | Potency | activity, negative = inhibition
Cc1cc(N2CCOCC2)n2nc(-c3cccc(F)c3)cc2n1 | – | -21.8% (inactive)
O=C(NN/C(=N/S(=O)(=O)c1ccc(Cl)cc1)c1ccccc1)c1cccc(Cl)c1 | 3.01 µM (active) | –
COc1ccc(C(C#N)=C2C=CC(=NO)C=C2)cc1 | 8.49 µM (active) | –
COc1cccc(C(=O)Oc2ccccc2/C=C\C(=O)c2cc3ccccc3o2)c1 | 1.51 µM (active) | –
N=c1n(CCN2CCOCC2)c2ccccc2n1CC(=O)c1cccc([N+](=O)[O-])c1 | – | 4.81% (inactive)
Cc1nc(NC(=O)c2ccc(Br)o2)ccc1Br | 9.53 µM (active) | –
Cc1ccc(NC(=O)/C=C/c2ccc([N+](=O)[O-])s2)cc1 | – | -2.01% (inactive)
CCOC(=O)c1ccsc1NC(=O)CCS(=O)(=O)c1ccccc1 | – | 2.57% (inactive)
O=C(Nc1ccc(F)cc1F)c1cc(-c2ccco2)nc2ccccc12 | 6.75 µM (active) | –
Fc1cccc(Nc2nc3ccccc3n3cnnc23)c1 | – | -2.42% (inactive)
Fc1ccc(Nc2nc3ccccc3n3cnnc23)c(F)c1 | – | 6.09% (inactive)
Fc1ccc2cc(-c3ccsc3)ncc2c1 | 1.69 µM (active) | –
Oc1ccccc1C=NN=Cc1c(O)ccc2ccccc12 | 3.01 µM (active) | –
[O-][n+]1onc2c3ccnnc3ccc21 | – | -2.23% (inactive)
O=C1/C(=C\c2ccco2)NC(=S)N1c1ccccc1 | 8.49 µM (active) | –
COc1cccc(NC(=O)c2nn(C)cc2Br)c1 | 12 µM (active) | –
O=c1cc(-c2ccccc2)oc2ccc(Cl)cc12 | 0.849 µM (active) | –
Cn1c(=O)n(C)c2cc(NC(=O)c3cccc([N+](=O)[O-])c3)c(Br)cc21 | – | 3.58% (inactive)
COC(=O)c1sccc1NC(=O)c1cccc(F)c1 | – | 5.88% (inactive)
O=C(COCc1cc(-c2cccs2)on1)Nc1cc(Cl)ccc1O | – | -0.806% (inactive)
